The list is not random: actives were taken first. Their share in the collection is about 2.1%.
TDP-43 yeast inh – inhibitors of TDP-43 toxicity in yeast; TDP-43 expressing yeast growth rescue, BacTiter-Glo, 24 h; Potency, µM (highest dose often 46.1 µM), for the others: at the top dose growth rescue (activation), hits mostly activators; 410,000 tested, 1.8% active; AID 652104; further: % of control where 0% means no effect; nearly all actives have a fitted effect of over 50% in size
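Readout is BacTiter-Glo luminescence of cell growth, so inhibitors register as activators. TDP-43-expressing yeast at OD600=0.02 in galactose medium, after raffinose pregrowth to mid-log, were incubated with compound for 24 hr at 30 deg C.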
FUS yeast rescue – FUS proteinopathy suppression in yeast. S. cerevisiae FUS-expressing, growth rescue, OD600, 24 h. Potency, µM (top dose mostly 76.6 µM), usual class: activators. 390,000 tested, 0.24% active. AID 1347120;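 further: plate controls were DMSO vehicle for no effect and reference control for full effect; nearly all actives have a fitted effect of over 55% in size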
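Quantitative HTS measuring growth restoration of FUS-toxic yeast. Galactose-induced cells (OD 0.005) were exposed 24hr at 30C to compounds at several concentrations, then absorbance at 600 nm was recorded.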
Abeta rescue – compounds reversing amyloid beta toxicity in yeast. yeast expressing A-beta42, growth rescue, OD600, 48 h; response scale: 0% DMSO, 100% iron-clioquinol control. Potency, µM (highest dose often 46.1 µM), usual class: activators. 410,000 tested, 0.063% active. AID 1347071; further: nearly all actives have a fitted effect of over 55% in size
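Yeast growth medium received pinned compounds, then yeast cells expressing toxic A-beta were added; plates incubated at 30 C for 48 hr. Growth read as absorbance at 600 nm, normalized to DMSO and equimolar FeCl3 plus clioquinol controls.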
aSyn rescue – alpha-synuclein toxicity inhibition in yeast; Yeast expressing alpha-synuclein, growth rescue, BacTiter-Glo, 24 h; Potency, µM (series often up to 46.1 µM), inactives show at the top dose growth rescue (activation), hits mostly activators; 370,000 tested, 0.14% active; AID 652106; further: % of control where 0% means no effect; nearly all actives have a fitted effect of over 65% in size
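Readout is rescue of growth in alpha-synuclein-expressing yeast, so inhibitors of toxicity appear as activators. Growth after 24 hr at 30 deg C in galactose medium is quantified by luminescence.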
* marks the source's active call; other numbers are inactive results; i = inactive; u = inconclusive; x = not tested or not shown; ! = not active in a repeat; [ ] = dose if it differs, or a comment. The call rests on the fitted dose curve; in most records, active means well fitted curve in the direction sought with a large enough effect; inconclusive means small, poorly fitted or top-dose-only effect, or another doubt; inactive means no such curve, though single readings can be large; an effect the other way counts as inactive or inconclusive. Potency means the concentration at half of the fitted maximal effect.

SMILES | TDP-43 yeast inh | FUS yeast rescue | Abeta rescue | aSyn rescue
COc1cc(F)c(C2=CC(=O)C[C@H](c3ccc(F)cc3)C2)cc1F | u | i | i | 9%
CCCCNC(=O)c1onc(CSc2ccccn2)c1C(=O)NCCCC | 14µM* | i | i | 12%
CCc1ccc(OCC(=O)Nc2cc(-c3nc4cc(C)ccc4o3)ccc2C)cc1 | 18% | i | i | 1%
O=C1CCC/C1=C/Nc1ccc2c(c1)OCO2 | 4% | i | i | x
Oc1ccccc1N=Nc1ccccc1O | u | i | u | 13µM*
CCn1c(SCC(=O)NN=Cc2ccc(C(=O)O)cc2)nc2ccccc21 | x | i | x | x
CCOCCc1nn2c(=O)cc(COC(=O)C3CCCCC3)nc2s1 | 22% | i | i | x
Oc1ccc(C[C@H]2CN([C@@H](Cc3ccccc3)CN3CCCC3CN3C(=S)NC[C@@H]3Cc3ccccc3)C(=S)N2CC2CCCCC2)cc1 (stereo partly drawn) | 27% | u | i | -34%
COc1ccc(-c2csc(C(C)(O)c3cccc(F)c3)n2)cc1OC (stereo not drawn) | 35µM* | i | i | -1%
CCCC(=O)N/C(N)=N/c1nc2ccccc2o1 | 13µM* | i | i | -18%
Cc1ccc(CNC(=O)c2sc3nc4n(c(=O)c3c2C)CCCCC4)cc1 | 25µM* | i | i | x
O=C(Nc1cccc(C(F)(F)F)c1)c1cc2nc(-c3ccc4c(c3)OCO4)cc(C(F)(F)F)n2n1 | 16% | i | i | x
CCNc1nc(NCC)nc(OCCOC(=O)c2ccccc2)n1 | u | i | i | -2%
COc1ccccc1N1CCN(C(=O)CCSCc2ccccc2F)CC1 | 20µM*! | i | i | 0%
Cc1ccc(S/C(=N/S(=O)(=O)c2ccc(Cl)cc2)c2ccccc2)cc1 | x | x | x | -1%
CCOc1ccc(NC(=O)c2cc3c(n(-c4ccc(OC)cc4)c2=O)CC(C)(C)CC3=O)cc1 | 5% | i | i | x
O=C(COc1ccccc1)NNC(=S)NC(=O)c1ccc(Cl)cc1Cl | 3.5µM* | i | u | u
O=C(CSCc1ccccc1)N=Nc1c(O)[nH]c2ccccc12 | -1% | x | i | 0%
Cc1ccc(CNC(=O)c2ccc(N3CCCC3)c(NC(=O)Nc3ccc(C)cc3)c2)cc1 | 2% | i | i | x
CCC(C(=O)N1CCN(c2ccc(OC)cc2)CC1)n1nc(C)n2c(cc3occc32)c1=O (stereo not drawn) | 24% | u | i | x
COc1ccc(N2CCN(c3csc4ccccc4c3=O)CC2)cc1 | 13% | i | i | x
CCC(Oc1ccccc1)C(=O)Nc1nnc(S(=O)(=O)N2CCCCC2)s1 (stereo not drawn) | 8% | u | i | 11%
Oc1c(Br)cc(Br)cc1CNc1cccc2cccnc12 | 18µM* | i | i | u
Cc1ccccc1Nc1ccc([N+](=O)[O-])cn1 | u | i | i | -14%
COC(=O)[C@]12C[C@H](CC(=O)N3CCCC3)C(=O)N(Cc3ccc(Cl)cc3Cl)C1=C[C@H](C(C)(C)C)O[C@@H]2C | x | 18µM* | x | x
SMILES | TDP-43 yeast inh | FUS yeast rescue | Abeta rescue | aSyn rescue
CC1(C(=O)NS(=O)(=O)c2ccccc2Cl)CCN1C(=O)C1(c2ccc(Cl)cc2)CCC1 (stereo not drawn) | 13µM* | i | i | 0%
Cc1nc(-c2ccc(S(=O)(=O)N3CCN(c4cccc(C(F)(F)F)c4)CC3)cc2)co1 | 13% | i | i | -1%
C#CCSc1nncn1C(=O)/C=C/c1ccccc1 | -16% | i | i | 13µM*
Cc1c(CC(=O)N2CCN(C(=O)C3COc4ccccc4O3)CC2)c(=O)oc2cc(O)cc(O)c12 (stereo not drawn) | -7% | 18µM* | i | -18%
CN(C)c1nc(F)c(F)c(S(=O)(=O)c2ccccc2)c1F | 14µM* | i | i | 2%
CC(=O)Oc1ccc(Oc2ccc(-c3noc(C)n3)cc2)cc1 | 11µM* | i | i | -13%
CC1CCCCN1CCCNC(=O)c1ccc2c(c1)sc1nc(-c3ccc(F)cc3)cn12 (stereo not drawn) | 5%[9.22 µM] | i | i | x
O=C(Nc1ccc(F)cc1)C1CCCCC1 | 20% | i | i | -12%
C#CCOCCOCCOCCNc1nc(N2CCN(C(=O)CCCCCCCCCCNC(=O)Cn3cc(C[C@@H](C)O)nn3)CC2)nc(N2CCN(C(=O)CCCCCCCCCCNC(=O)[C@H](CCCCN)n3cc(CCCC(=O)O)nn3)CC2)n1 | -21% | u | i | -16%
O=[N+]([O-])c1ccc(CNc2cccc(F)c2)s1 | 11µM* | i | u | 19%
Cc1nc(Cl)sc1C(=O)Nc1ccc(F)cc1 | 3% | i | i | -2%
COc1nc(-c2ccccc2)c2cc(C)ccc2n1 | 13µM* | i | i | 5%
CC(C)(C)c1ccc(Cn2cnc(-c3ccc([N+](=O)[O-])cc3)c2)cc1 | 32µM* | x | i | 4%
Cc1ccccc1NC(=O)c1c(C)oc2ccc(O)c(CN3CCOCC3)c12 | 7% | i | i | x
Cc1cccc(N2CCN(C(=O)c3cccc(N4CCCC4=O)c3)CC2)c1C | 13µM* | i | i | 5%
O=C(COC(=O)/C=C/c1ccccc1)NC1CC1 | 18% | i | i | -10%
Cc1cc(/C=N/NC(N)=S)c(C)n1-c1ccc(Cl)cc1 | u | u | 10µM* | 2%
Cc1ccccc1N(C)S(=O)(=O)c1nnc(NC(=O)C(C)C)s1 | 19% | i | i | x
C=C(C)n1c(=O)n(Cc2ccccc2C)c2ccccc21 | 11µM* | i | i | 0%
Cc1ccc(CSc2nnc(-c3ccccn3)n2Cc2cccs2)cc1 | 35µM* | u | i | 12%
O=C(Cn1nc(Cl)nc1Cl)c1ccc(F)cc1 | 24% | i | i | 2%
CCc1ccc(NC(=O)CSc2nccn2-c2cccc(C)c2C)cc1 | 32µM* | i | i | u
CCCCN1C(C(=O)c2ccccc2)=C(OC(C)=O)c2ccccc2S1(=O)=O | 4% | i | i | x
Cc1cc2n(n1)C(c1c[nH]c3ccccc13)Nc1ccccc1-2 (stereo not drawn) | 7.9µM* | x | i | -33%
CCOC(=O)Cn1nc(-c2ccccc2)c2cnc3ccc(OCC)cc3c21 | u | i | i | x
CCCCc1c(-c2cccc(Br)c2)ncn1CCc1ccccc1OC | 25µM* | i | i | 3%
CC(C)(C)OC(=O)N1CCC(c2c(C(=O)NC3CCCCC3)cnn2-c2cccc(F)c2)CC1 | -4% | i | i | x
CC(C)(C)OC(=O)NC(Cc1ccccc1)C1CC(C#N)C(=O)O1 (stereo not drawn) | x | i | x | x
Cc1ccc(NC(=O)CSCc2cnn(-c3ccccc3)c2-n2cccc2)c(Cl)c1 | 15% | i | i | x
